The source of these data is PubChem BioAssay.

Assay [1] can be described thus: yeast TOR pathway RPL19A-GFP modulators, primary screen, cell-based, S. cerevisiae, multiplex flow cytometry (AID 1862; in the data active = percent of DMSO control GFP below about 86%;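 note: lower values mimic rapamycin by blocking the RPL19A rise seen in DMSO cells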). The note with it: S. cerevisiae RPL19A-GFP strain, flow cytometry fluorescence, 3 h; at 10 µM; stronger effect = lower value. (Flow cytometry measures light scatter and fluorescence of single cells or particles in a stream.)
Assay [2] can be described thus: modulators of MEP2-GFP levels in yeast, primary screen, S. cerevisiae, multiplex flow cytometry (AID 1867;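 active = GFP response, as percent of the DMSO control, above the screen-wide mean plus 3 SD, about 139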;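 note: median GFP channel fluorescence of barcode-gated MEP2-GFP cells measured by flow cytometry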). The note with it: S. cerevisiae MEP2-GFP strain, 3 h, at 10 µM, stronger effect = higher value.
Assay [3] in a line: modulators of CIT2-GFP expression in yeast, primary screen, S. cerevisiae, GFP fusion, multiplex flow cytometry (AID 1870;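 active = percent response above a set limit, the screen-wide mean plus 3 SD, cut at about 130% in these data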;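 note: barcoded CIT2-GFP strain pooled with four other GFP strains with rapamycin as positive control; median GFP fluorescence per well over plate mean of DMSO wells so 100% = DMSO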). The note with it: 3 h, at 10 µM, stronger effect = higher value.
A short description of assay [4]: modulators of LAP4-GFP expression in yeast, primary screen, S. cerevisiae, multiplex flow cytometry (AID 1873;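 active = GFP signal, as percent of the solvent control, above the screen mean plus 3 SD, about 149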). The note with it: 3 h, at 10 µM, stronger effect = higher value.
Assay [5] is described as follows: modulators of AGP1-GFP expression in yeast TOR pathway, primary screen, cell-based, multiplex flow cytometry, S. cerevisiae (AID 1887;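 active = GFP signal above the screen-wide mean plus 3 SD, that is over about 124.5% of the solvent control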;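 note: AGP1-GFP fusion strain of S. cerevisiae within a five-strain barcoded multiplex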). The note with it: 3 h, at 10 µM, stronger effect = higher value.
A short description of assay [6]: inhibitors of CD8+ T cell-vesicle binding, pilot screen, LFA-1/ICAM-1 modulator project, MLPCN validation set, flow cytometry (AID 2523;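 active = response below a set limit, under 55% cells CD8-positive and vesicle-bound, and CD8 cells' 90th-percentile brightness under 279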;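 for vesicle binding response: mean PE anti-B7-1 fluorescence of CD8+ cells relative to row control; 100% = QL9-loaded vesicles with DMSO vehicle in the same plate row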). The note with it: 2C mouse CD8+ T cells, at 7 µM, stronger effect = lower value; double positive events: measured here: CD8+/vesicle+ event percentage.
In assay [7] the target is Integrin beta-1 (Homo sapiens) + Integrin alpha-4 (Homo sapiens) (UniProt P13612+P05556). The assay is described as follows: inhibition of HUTS-21 binding to VLA-4, pilot screen, VLA-4 allosteric modulator project, U937 cells, HUTS-21 mAb, flow cytometry, validation set (AID 2674;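 active = inhibition above 50%, about 3 SD of the validation set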;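 note: antibody binding induced by the VLA-4 ligand LDV present at three times its Kd; 0% = LDV ligand with antibody and no compound and 100% = antibody without LDV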). The note with it: HUTS-21 LIBS mAb binding, at 6.7 µM, stronger effect = higher value.
Assay [8] is described as follows: superoxide lowering in aged yeast cells, pilot screen, validation compound set (AID 2706;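 active = superoxide response below 65% of plate, a cut near 3 SD across the whole screen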;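 note: yeast exposed to compound for one week at 30 degrees C before staining; 100% = mean of all compound wells on the same plate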). The note with it: S. cerevisiae aging, superoxide DHE fluorescence; at 10 µM; stronger effect = lower value.
Assay [9] has as its target Beta-adrenergic receptor kinase 1 (Homo sapiens) (UniProt P25098). Kind of assay: GRK2 binders displacing RNA aptamer, biochemical, validation, human GRK2, bead flow cytometry (AID 488806;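 active = aptamer binding inhibition above 30%, about 3 SD of noise from non-fluorescent compounds; inactive = inhibition at or below 30%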). The note with it: bead-bound GRK2, FAM-aptamer displacement, at 10 µM, stronger effect = higher value.
The target of assay [10] is Beta-2 adrenergic receptor (Homo sapiens) (UniProt P07550). The assay is described as follows: beta2AR agonists driving receptor internalization, pilot screen, cell-based, FAP fluorogen, flow cytometry, validation set (AID 504459;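 active = percent response above 42, roughly 3 SD of non-fluorescent test compounds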;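 note: agonist-driven loss of surface beta2AR via internalization measured by FAP dye flow cytometry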). The note with it: Am2.2-beta2AR cells, FAP surface receptor flow cytometry; at 10 µM; stronger effect = higher value.
Assay [11] has as its target AP-2 complex subunit beta (Homo sapiens) (UniProt P63010). The assay is described as follows: inhibitors of arrestin peptide binding to AP2, pilot screen, biochemical, validation set, GST-AP2 beads, flow cytometry (AID 504541;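 active = inhibition above 54%, about 3 SD of non-fluorescent compounds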;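 note: AP2 carries R879A mutation and is captured from E. coli lysate; bead-bound FITC arrestin peptide fluorescence measuring arrestin peptide binding to AP2; 0% = DMSO wells and 100% = excess unlabeled arrestin peptide control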). The note with it: FITC arrestin peptide, at 10 µM, stronger effect = higher value.
Assay [12] in a line: yeast V-ATPase proton transport modulators, S. cerevisiae, pHLuorin, HTS validation (AID 504600; in the data active = response above about 15%;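 note: plate controls were DMSO for no effect and reference compound for full effect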). The note with it: S. cerevisiae pHLuorin cytosolic pH, at 10 µM, stronger effect = higher value.
The subject of assay [13] is anti-desmoglein-3 scFv antibody binding to human DSG3. Kind of assay: inhibitors of anti-DSG3 scFv binding to DSG3, pilot screen, biochemical, validation compound set, bead-based, flow cytometry (AID 588368;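 active = binding below the plate cutoff, the plate median minus 3 SD, with a reading above zero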;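 note: signal is the median channel fluorescence of bead-bound GFP antibody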). The note with it: Protein G beads, DSG3-Fc, scFv-GFP binding, at 10 µM, stronger effect = lower value.
Assay [14] has as its system Botulinum neurotoxin type F light chain protease (Clostridium botulinum). The assay is described as follows: Botulinum neurotoxin type F light chain protease inhibition, multiplex microsphere flow cytometry, validation set (AID 588459). The note with it: multiplex microsphere protease substrate cleavage assay, at 10 µM, stronger effect = higher value.
The target of assay [15] is Botulinum neurotoxin type A (Clostridium botulinum) (UniProt P0DPI0). Kind of assay: BoNT/A light chain protease inhibitors, biochemical, multiplex microsphere flow cytometry, validation set (AID 588460). The note with it: at 10 µM, stronger effect = higher value.
The target of assay [16] is Lethal factor (Bacillus anthracis) (UniProt P15917). Kind of assay: Lethal factor protease inhibitors, Bacillus anthracis, multiplex microsphere cleavage assay, validation set (AID 588461). The note with it: flow cytometry, at 10 µM, stronger effect = higher value.
The nature of assay [17]: inhibitors of fungal efflux pumps CDR1, CDR2, MDR1, pilot screen, validation compound set, multiplex, phenotypic (AID 588506;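 active = efflux inhibition above 0.42, the validation set average plus 4 SD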;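 note: Nile Red retained in cells so higher fluorescence means more efflux inhibition; 0 = negative control wells and 1 = enniatin B 25 µM full block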). The note with it: S. cerevisiae pump-expressing triplex, Nile Red efflux flow cytometry; at 10 µM; stronger effect = higher value.
Assay [18] deals with ATP-binding cassette sub-family B member 6 (Homo sapiens) (UniProt Q9NP58). The assay is described as follows: ABCB6 transporter inhibitors, pilot screen, K562-ABCB6 cells, flow cytometry, validation set (AID 588550;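 active = inhibition above the screen-wide mean plus 3 SD, about 51%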;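 note: 0% = DMSO wells and 100% = benzethonium chloride 70 µM positive control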). The note with it: K562-ABCB6 porphyrin accumulation, 1 h, at 10 µM, stronger effect = higher value.
Assay [19] is described as follows: promoters of myeloid differentiation in arrested cells, primary screen, cell-based, GFP/MAC1 double positive, flow cytometry, validation set (AID 588685;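 active = differentiation response of at least 50%, scaled between solvent and reference control, from cells with both markers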;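 note: compound exposure lasts four days before antibody staining and flow analysis; 0% = DMSO wells and 100% = 5 µM fulvestrant positive control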). The note with it: ER-HoxA9 marrow cells, stronger effect = higher value.

Inconclusive results are not listed. The source made the active and inactive calls. Unless noted, the rule behind the calls is not given here.

Sequence of AP-2 complex subunit beta (Homo sapiens) (P63010 whole entry, looked up, one chain of several): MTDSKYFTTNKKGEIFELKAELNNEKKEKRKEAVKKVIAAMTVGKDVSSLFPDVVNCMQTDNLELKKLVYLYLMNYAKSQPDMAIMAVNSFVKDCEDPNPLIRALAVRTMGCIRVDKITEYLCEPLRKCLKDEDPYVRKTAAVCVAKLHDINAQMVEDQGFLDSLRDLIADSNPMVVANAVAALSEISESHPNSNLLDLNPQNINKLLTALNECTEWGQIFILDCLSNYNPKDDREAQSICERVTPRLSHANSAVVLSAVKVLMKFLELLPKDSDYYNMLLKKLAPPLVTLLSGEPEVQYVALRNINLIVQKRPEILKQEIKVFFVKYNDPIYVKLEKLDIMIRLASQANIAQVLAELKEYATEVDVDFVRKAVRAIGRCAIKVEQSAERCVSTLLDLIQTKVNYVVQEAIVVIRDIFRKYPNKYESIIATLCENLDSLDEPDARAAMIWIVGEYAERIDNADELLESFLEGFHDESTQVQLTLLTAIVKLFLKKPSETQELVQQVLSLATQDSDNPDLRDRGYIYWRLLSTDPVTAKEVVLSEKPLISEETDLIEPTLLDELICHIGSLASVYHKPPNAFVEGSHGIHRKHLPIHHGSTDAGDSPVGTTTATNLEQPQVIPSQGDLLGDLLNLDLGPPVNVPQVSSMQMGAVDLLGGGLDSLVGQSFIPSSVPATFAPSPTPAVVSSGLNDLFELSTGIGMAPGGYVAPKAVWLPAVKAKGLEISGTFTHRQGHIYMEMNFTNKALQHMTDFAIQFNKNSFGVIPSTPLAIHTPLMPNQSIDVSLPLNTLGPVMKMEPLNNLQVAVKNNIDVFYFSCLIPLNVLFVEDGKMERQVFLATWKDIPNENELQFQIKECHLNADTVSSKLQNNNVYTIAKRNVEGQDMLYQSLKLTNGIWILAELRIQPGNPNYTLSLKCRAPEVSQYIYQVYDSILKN
Sequence of Integrin beta-1 (Homo sapiens) + Integrin alpha-4 (Homo sapiens) (P05556 whole entry, looked up): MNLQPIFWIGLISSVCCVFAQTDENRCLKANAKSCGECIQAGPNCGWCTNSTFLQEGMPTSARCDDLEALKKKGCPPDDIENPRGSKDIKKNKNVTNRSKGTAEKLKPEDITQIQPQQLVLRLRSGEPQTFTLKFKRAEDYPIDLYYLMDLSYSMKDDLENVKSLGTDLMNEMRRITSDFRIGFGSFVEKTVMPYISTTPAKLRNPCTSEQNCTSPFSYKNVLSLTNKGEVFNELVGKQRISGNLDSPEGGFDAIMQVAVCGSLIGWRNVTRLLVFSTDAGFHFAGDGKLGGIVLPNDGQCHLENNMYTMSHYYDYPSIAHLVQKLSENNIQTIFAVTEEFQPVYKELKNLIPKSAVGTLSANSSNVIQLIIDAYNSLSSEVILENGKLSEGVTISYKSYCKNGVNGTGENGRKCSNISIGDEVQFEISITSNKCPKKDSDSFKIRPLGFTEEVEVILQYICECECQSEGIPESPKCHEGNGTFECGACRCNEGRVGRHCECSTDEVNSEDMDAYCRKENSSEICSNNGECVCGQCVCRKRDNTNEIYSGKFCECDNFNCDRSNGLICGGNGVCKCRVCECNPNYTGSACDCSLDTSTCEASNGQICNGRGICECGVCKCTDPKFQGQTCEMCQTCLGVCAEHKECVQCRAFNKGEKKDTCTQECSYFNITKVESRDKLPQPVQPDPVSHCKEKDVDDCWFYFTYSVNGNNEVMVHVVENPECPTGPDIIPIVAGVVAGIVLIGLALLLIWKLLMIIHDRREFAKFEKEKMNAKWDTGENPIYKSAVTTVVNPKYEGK
Sequence of Integrin beta-1 (Homo sapiens) + Integrin alpha-4 (Homo sapiens) (P13612 whole entry, looked up): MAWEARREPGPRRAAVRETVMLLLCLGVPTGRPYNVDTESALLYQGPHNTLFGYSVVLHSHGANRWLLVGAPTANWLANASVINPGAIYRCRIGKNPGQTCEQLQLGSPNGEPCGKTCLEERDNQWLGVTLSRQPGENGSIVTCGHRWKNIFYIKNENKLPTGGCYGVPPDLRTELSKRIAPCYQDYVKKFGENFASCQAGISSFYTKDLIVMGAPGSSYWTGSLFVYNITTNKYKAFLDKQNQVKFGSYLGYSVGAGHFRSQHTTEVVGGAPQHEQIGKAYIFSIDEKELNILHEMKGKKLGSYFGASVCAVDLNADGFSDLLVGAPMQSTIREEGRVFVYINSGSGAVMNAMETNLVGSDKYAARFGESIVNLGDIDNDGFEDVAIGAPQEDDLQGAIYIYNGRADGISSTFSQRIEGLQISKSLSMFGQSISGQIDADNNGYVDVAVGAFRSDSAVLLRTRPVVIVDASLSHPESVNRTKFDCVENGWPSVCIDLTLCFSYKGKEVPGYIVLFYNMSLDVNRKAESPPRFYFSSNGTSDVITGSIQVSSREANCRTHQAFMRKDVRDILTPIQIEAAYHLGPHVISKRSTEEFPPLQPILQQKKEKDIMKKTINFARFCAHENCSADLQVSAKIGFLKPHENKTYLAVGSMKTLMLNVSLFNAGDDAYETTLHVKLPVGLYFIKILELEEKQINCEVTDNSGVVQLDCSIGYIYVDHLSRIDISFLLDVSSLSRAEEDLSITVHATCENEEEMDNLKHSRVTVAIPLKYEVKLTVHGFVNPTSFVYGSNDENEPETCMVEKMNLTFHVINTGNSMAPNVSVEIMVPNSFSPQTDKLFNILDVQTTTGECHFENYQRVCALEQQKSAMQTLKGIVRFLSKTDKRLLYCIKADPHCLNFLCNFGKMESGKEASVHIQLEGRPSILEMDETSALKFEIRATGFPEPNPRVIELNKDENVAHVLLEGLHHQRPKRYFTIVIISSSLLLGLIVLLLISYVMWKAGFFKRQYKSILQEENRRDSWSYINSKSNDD
Sequence of Botulinum neurotoxin type A (Clostridium botulinum) (P0DPI0 whole entry, looked up): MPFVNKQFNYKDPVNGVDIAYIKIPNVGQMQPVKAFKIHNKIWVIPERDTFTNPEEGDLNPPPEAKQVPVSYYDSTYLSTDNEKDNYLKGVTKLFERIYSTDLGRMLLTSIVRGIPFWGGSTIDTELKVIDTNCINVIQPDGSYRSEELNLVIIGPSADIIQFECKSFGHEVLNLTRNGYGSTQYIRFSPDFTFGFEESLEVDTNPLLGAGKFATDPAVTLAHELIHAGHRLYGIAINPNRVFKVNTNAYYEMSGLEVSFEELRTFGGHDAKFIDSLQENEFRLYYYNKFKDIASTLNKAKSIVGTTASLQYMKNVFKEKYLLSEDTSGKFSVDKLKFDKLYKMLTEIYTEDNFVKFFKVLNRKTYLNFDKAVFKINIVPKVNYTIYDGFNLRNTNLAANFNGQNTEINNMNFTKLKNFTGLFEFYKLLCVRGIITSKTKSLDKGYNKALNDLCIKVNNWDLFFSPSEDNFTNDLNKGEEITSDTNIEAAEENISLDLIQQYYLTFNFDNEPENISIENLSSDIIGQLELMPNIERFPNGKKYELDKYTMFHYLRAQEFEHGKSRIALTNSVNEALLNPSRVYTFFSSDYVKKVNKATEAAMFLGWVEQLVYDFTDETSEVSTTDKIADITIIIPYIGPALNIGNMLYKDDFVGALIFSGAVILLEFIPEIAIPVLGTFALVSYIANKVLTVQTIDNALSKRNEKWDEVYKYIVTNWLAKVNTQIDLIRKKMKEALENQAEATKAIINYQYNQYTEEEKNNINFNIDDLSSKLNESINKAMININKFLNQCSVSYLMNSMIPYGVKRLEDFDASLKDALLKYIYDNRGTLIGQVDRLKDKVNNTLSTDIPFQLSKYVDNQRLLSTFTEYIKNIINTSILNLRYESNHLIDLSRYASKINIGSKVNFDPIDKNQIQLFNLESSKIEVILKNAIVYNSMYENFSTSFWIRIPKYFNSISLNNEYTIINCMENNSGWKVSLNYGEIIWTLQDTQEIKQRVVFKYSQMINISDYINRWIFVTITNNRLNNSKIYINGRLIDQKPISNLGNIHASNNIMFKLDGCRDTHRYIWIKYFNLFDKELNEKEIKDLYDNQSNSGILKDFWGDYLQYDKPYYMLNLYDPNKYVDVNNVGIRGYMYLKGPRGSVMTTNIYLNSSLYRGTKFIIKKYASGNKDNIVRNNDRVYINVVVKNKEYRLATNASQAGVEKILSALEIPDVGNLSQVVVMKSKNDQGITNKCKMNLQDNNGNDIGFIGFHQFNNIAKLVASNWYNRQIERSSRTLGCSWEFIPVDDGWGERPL
Sequence of Beta-adrenergic receptor kinase 1 (Homo sapiens) (P25098 whole entry, looked up): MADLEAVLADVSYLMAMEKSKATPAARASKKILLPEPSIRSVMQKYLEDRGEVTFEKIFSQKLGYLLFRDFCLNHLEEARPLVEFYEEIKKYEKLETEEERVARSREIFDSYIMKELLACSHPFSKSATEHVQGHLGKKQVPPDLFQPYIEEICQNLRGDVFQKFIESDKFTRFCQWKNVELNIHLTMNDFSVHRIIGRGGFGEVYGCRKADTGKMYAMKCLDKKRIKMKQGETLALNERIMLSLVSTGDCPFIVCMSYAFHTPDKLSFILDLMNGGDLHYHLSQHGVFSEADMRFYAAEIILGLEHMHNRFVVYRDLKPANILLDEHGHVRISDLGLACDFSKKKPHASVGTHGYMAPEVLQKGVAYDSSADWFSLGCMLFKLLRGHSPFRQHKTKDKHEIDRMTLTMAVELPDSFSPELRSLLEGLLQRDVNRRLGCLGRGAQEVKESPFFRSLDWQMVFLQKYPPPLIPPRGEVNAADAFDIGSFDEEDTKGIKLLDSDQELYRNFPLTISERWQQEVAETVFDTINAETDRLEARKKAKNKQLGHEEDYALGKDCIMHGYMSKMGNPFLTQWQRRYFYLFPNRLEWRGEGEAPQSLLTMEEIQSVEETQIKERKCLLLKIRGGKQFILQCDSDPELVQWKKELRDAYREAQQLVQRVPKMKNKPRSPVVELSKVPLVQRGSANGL

Consider `COc1ccc(CN2CC3CC(C2)c2cccc(=O)n2C3)cc1OC` (stereo not given), for which the percent of DMSO control GFP in assay [1] is 105% (inactive). Also, the GFP response vs DMSO in assay [2] is 101% (inactive); in assay [4], 84.1% (inactive). In assay [3], the percent response of DMSO control is 95.4% (inactive). Moreover, the GFP response, % of DMSO in assay [5] was 95.1% (inactive). The compound also returned a double positive events in assay [6] of 60.2%. Further, the vesicle binding response in [6] is 170% (inactive). Moreover, the inhibition was 14.1% (inactive) in assay [7]; -0.56% (inactive) in [11]; 1.7% (inactive) in assay [14]; -1.2% (inactive) in [15]; -0.8% (inactive) in assay [16]; 8% (inactive) in assay [18]. In addition, the superoxide response (% of plate) in assay [8] was 93% (inactive). Moreover, the aptamer binding inhibition in [9] is 0% (inactive). Also, the response in assay [10] is 2.8% (inactive); in [12] it was 1% (inactive). For the same compound, the binding (% of control) in assay [13] is 100% (inactive). The efflux inhibition (fraction of control) in assay [17] was 0.39 (inactive). In [19], the differentiation response was 4.15% (inactive).
For `CC12CN3CC(C)(CN(C1)C3c1cccs1)C2O` (stereo not given), the percent of DMSO control GFP in [1] is 105% (inactive). The values for the GFP response vs DMSO in assay [2] and in assay [4] were 98.3% (inactive) and 83.5% (inactive), respectively. Also, the percent response of DMSO control in assay [3] was 109% (inactive). The GFP response, % of DMSO in assay [5] was 104% (inactive). This compound returned a double positive events in [6] of 67%. In addition, the vesicle binding response in assay [6] was 976% (inactive). The inhibition in assay [7] is 4.73% (inactive); in [11] it was 1.53% (inactive); in assay [14], -2.4% (inactive); in [15], -1.2% (inactive); in [16], 7.5% (inactive); in assay [18], 0% (inactive). Also, in assay [8], the superoxide response (% of plate) was 106% (inactive). In addition, in assay [9], the aptamer binding inhibition was 2% (inactive). Moreover, the figures for the response in [10] and in [12] were -7.61% (inactive) and 1.19% (inactive), respectively. In addition, the binding (% of control) in assay [13] is 98% (inactive). Besides, in assay [17], the efflux inhibition (fraction of control) is -0.07 (inactive). Further, the differentiation response in [19] was 0.24% (inactive).
Consider `CC1CCC[C@H](O)CCCCCc2cc(O)cc(O)c2C(=O)O1` (stereo not given in full), for which the percent of DMSO control GFP in assay [1] is 102% (inactive). Moreover, the GFP response vs DMSO is 99.7% (inactive) in [2] and 114% (inactive) in assay [4]. Moreover, in [3], the percent response of DMSO control was 106% (inactive). Also, the GFP response, % of DMSO in [5] is 109% (inactive). In [6], the double positive events came out at 62.7%. Further, in assay [6], the vesicle binding response was 174% (inactive). The inhibition in assay [7] was 19% (inactive); in assay [11], -18.8% (inactive); in assay [14], -0.6% (inactive); in assay [15], 0.6% (inactive); in assay [16], -2.4% (inactive); in assay [18], -7% (inactive). The superoxide response (% of plate) in assay [8] was 111% (inactive). Further, in assay [9], the aptamer binding inhibition is -3% (inactive). Besides, the figures for the response in assay [10] and in [12] were -2.64% (inactive) and 6.16% (inactive), respectively. Also, the binding (% of control) in assay [13] was 106% (inactive). Further, the efflux inhibition (fraction of control) in [17] was 0.69 (active). Moreover, in [19], the differentiation response is -4.57% (inactive).
Turning to `C[N+]1(C)CCOC(O)(c2ccc(-c3ccc(C4(O)C[N+](C)(C)CCO4)cc3)cc2)C1` (stereo not given), the percent of DMSO control GFP in [1] was 94.6% (inactive). For the same compound, the GFP response vs DMSO in assay [2] was 126% (inactive); in assay [4], 76.5% (inactive). For the same compound, the percent response of DMSO control in [3] is 101% (inactive). Besides, the GFP response, % of DMSO in [5] was 88% (inactive). In assay [6], the double positive events was found to be 64.9%. Moreover, the vesicle binding response in assay [6] was 192% (inactive). Also, the inhibition was 9.37% (inactive) in assay [7]; 1.77% (inactive) in assay [11]; 1.7% (inactive) in assay [14]; 0.1% (inactive) in assay [15]; 0.5% (inactive) in [16]; 15% (inactive) in assay [18]. The superoxide response (% of plate) in [8] was 113% (inactive). In addition, the aptamer binding inhibition in [9] is -3% (inactive). Further, the response in assay [10] is -10.1% (inactive); in [12], 2.1% (inactive). In assay [13], the binding (% of control) is 101% (inactive). In addition, the efflux inhibition (fraction of control) in assay [17] is 0.19 (inactive). Moreover, the differentiation response in assay [19] is 2.46% (inactive).

In general, inhibition refers to the drop in the measured response relative to a control, in per cent.
